PAFAH1B2 FP inh = blocks human PAF acetylhydrolase 1b catalytic subunit 2; AID 492953; P68402; inhibition, % at 3.39 µM; actives 1.2% (n = 340,000); recombinant PAFAH1B2, FP-rhodamine activity probe, fluorescence polarization;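 active = inhibition above the mean of all tested compounds plus 3 SD, cut at about 24% in these data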;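 note: 0% = enzyme with DMSO and 100% = wells lacking PAFAH1B2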
Target sequence (P68402 whole entry, looked up): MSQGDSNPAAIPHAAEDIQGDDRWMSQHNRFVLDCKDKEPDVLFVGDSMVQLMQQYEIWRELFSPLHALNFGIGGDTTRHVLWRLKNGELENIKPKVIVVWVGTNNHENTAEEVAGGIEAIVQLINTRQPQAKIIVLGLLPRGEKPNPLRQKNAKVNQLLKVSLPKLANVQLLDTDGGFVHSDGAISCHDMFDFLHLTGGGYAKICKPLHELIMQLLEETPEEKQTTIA
PAFAH2 FP inh = PAFAH2 (human) inhibition | Q99487 | recombinant PAFAH2, FP-rhodamine activity probe, fluorescence polarization | inhibition, % at 3.39 µM | actives 0.99% (n = 340,000) | AID 492956;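 active = inhibition above the mean over all tested compounds plus 3 SD, cut at about 30% in these data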;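 note: inhibitors block probe labeling of enzyme so polarization drops; 0% = enzyme with DMSO and 100% = wells lacking PAFAH2 protein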
pPAFAH inh = pPAFAH (human) enzyme inhibition. Q13093. recombinant pPAFAH, FP-rhodamine probe fluorescence polarization. inhibition, % at 3.39 µM. actives 1.5% (n = 330,000);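 active = inhibition above the mean inhibition across the screen plus 3 SD, cut at about 25% in these data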;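 note: inhibitors block binding of the rhodamine activity-based probe so polarization drops; 0% = enzyme with DMSO and 100% = wells lacking pPAFAH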
PAFAH1B3 inh = blocks human PAF acetylhydrolase 1B catalytic subunit 3. Q15102. recombinant PAFAH1B3, FP-rhodamine probe, fluorescence polarization. inhibition, % at 3.39 µM. actives 0.28% (n = 340,000). AID 492972;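 active = inhibition above the screen-wide average of all tested compounds plus 3 SD, cut at about 25% in these data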;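 note: 0% = enzyme with DMSO only and 100% = wells lacking PAFAH1B3 protein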
Target sequence (Q15102 whole entry, looked up): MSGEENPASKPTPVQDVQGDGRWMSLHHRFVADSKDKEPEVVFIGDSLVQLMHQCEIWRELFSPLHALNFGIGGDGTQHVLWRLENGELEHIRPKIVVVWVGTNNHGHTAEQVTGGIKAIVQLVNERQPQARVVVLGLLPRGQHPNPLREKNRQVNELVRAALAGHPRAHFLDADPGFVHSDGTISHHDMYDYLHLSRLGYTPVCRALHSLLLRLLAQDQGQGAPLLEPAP
TCR-CD3 inh = blocks the human TCR-CD3 interaction. TAMRA-labeled TCR probe fluorescence, biochemical. inhibition, % at 9.4 µM. actives 0.37% (n = 360,000). AID 651800; in the data active = inhibition above about 19%;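 note: recombinant mutant TCR 2C K166C tagged with TAMRA read by polarization; 0% = receptor in buffer alone and 100% = receptor with positive control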
PAFAH2 FP conf = confirmation of human PAFAH2 inhibitors | AID 493030 | actives 65% (n = 2,300) | inhibition, % at 3.39 µM | recombinant PAFAH2, FP-rhodamine activity probe, fluorescence polarization | shares compounds with PAFAH2 FP inh;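 active = mean inhibition over three repeats above a set limit taken from the earlier primary screen, cut at about 30% in these data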;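 note: inhibitor blocks binding of rhodamine activity probe so polarization falls; 0% = enzyme with DMSO and 100% = wells lacking PAFAH2 protein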
Active calls of the source: *; x = no result given. Shown are actives, neighbours in structure and some others; about 2.7% of the full set was active somewhere.

SMILES | PAFAH1B2 FP inh | PAFAH2 FP inh | pPAFAH inh | PAFAH1B3 inh | TCR-CD3 inh | PAFAH2 FP conf
Cc1cc(C(=O)OCC(=O)NC2(C#N)CCCCC2)c(C)o1 | 3 | 75* | 8 | 7 | -6 | 75*
N/C(=N\OC(=O)c1ccc2c(c1)OCO2)c1ccc(Cl)cc1 | -4 | 33* | 3 | 9 | -4 | 30*
Nc1ncc(Br)cc1S(=O)(=O)NCCC(=O)Nc1cccc(Cl)c1 | 4 | 1 | -4 | 3 | 9 | x
CN(C)S(=O)(=O)c1cccc(NC(=S)N/N=C/c2cc(Br)ccc2O)c1 | 9 | 34* | 20 | 20 | 18 | 20
O=C1Nc2ccccc2O/C1=C\c1ccccc1Br | 0 | -11 | 5 | 8 | 3 | x
CCN(CC)S(=O)(=O)c1cccc(C(=O)N[C@H](C(=O)OCC(=O)Nc2ccccc2)C(C)C)c1 | 5 | 51* | 5 | -10 | 1 | 39*
C[C@H](NC(=O)C1CC(=O)N(c2ccc(F)cc2)C1)C(=O)N1CCCCC1 (stereo partly specified) | 2 | 30* | -5 | -1 | 3 | 5
CC(C)c1ccc(N(C(=O)c2snc(C(N)=O)c2N)C(C(=O)NC2CCCC2)c2ccncc2)cc1 (stereo unspecified) | 0 | -8 | -1 | 6 | -4 | x
CCS(=O)(=O)c1ccc(O)c(NC(=O)Nc2ccccc2OC)c1 | 0 | 47* | 15 | 8 | -3 | 59*
CCOC(=O)/C(N=Nc1sc(C(=O)OCC)c(C)c1C(=O)OCC)=C(\C)O | x | x | 2 | x | x | x
CCN(c1ccc(NC(=O)COC(=O)c2ccc(C)c(S(=O)(=O)N3CCOCC3)c2)cc1)C(C)C | 1 | 39* | 14 | -3 | -6 | 23
O=c1c2ccccc2nc2n1CC/C2=C/N1CCN(c2cccc(C(F)(F)F)c2)CC1 | 23 | 33* | 18 | 21 | x | -1
CC(=O)c1ccc(NC(=O)c2ccc(CNc3c(N4CCOCC4)c(=O)c3=O)cc2)cc1 | 1 | 70* | -2 | 10 | -5 | 63*
O=C(COC(=O)CNC(=O)c1ccc(Cl)cc1Cl)NCc1ccco1 | 3 | 11 | 7 | -2 | -16 | x
Cc1ccccc1CSc1nnc(NC(=O)C2COc3ccccc3O2)s1 (stereo unspecified) | 5 | 6 | 2 | 1 | 7 | x
O=C(N/N=C/c1cccc([N+](=O)[O-])c1)c1cccc2cc[nH]c12 | -1 | -9 | 1 | -6 | 12 | x
Cc1cccc(C(=O)O/N=C(\N)c2ccc(Br)cc2)c1 | 5 | 4 | 2 | -2 | -1 | x
O=C(COC(=O)CC1CC2CCC1C2)NCc1ccc(F)cc1 (stereo unspecified) | 15 | 50* | 22 | 16 | -3 | 39*
COc1ccccc1C(=O)NC1CCCCN(C)C1=O (stereo unspecified) | x | x | x | x | 0 | x
CC(C)C(OC(=O)CN1C(=O)COc2ccccc21)C(=O)NC1CCCCC1 (stereo unspecified) | 5 | -1 | -1 | -3 | 0 | x
CCOc1ccc(NC(=O)COC(=O)c2ccc3c(c2)OCO3)cc1 | 2 | 64* | 5 | -6 | 1 | 62*
CO[C@@H]1[C@H](O)CC[C@]2(O)CN(c3ccccc3)[C@](C)([C@H](O)CC=C(C)C)[C@@H]12 | x | x | x | x | -3 | x
O=c1oc(-c2ccccc2NS(=O)(=O)c2ccc3ccccc3c2)nc2ccccc12 | 4 | 36* | -6 | -20 | -2 | 40*
COc1ccc(OC)c(NC(=O)C2C(C(=O)O)C3(Cl)C(Cl)=C(Cl)C2(Cl)C3(Cl)Cl)c1 (stereo unspecified) | 6 | 51* | -1 | 3 | -7 | 40*
O=C(c1ccc(C(F)(F)F)cc1)C1CCCN(C(=O)CCc2ccncc2)C1 (stereo unspecified) | 7 | 2 | -2 | 4 | 3 | x
SMILES | PAFAH1B2 FP inh | PAFAH2 FP inh | pPAFAH inh | PAFAH1B3 inh | TCR-CD3 inh | PAFAH2 FP conf
O=C(COC(=O)c1ccc(O)cc1)NC1CCCC1 | -3 | 77* | 14 | 5 | 6 | 73*
COc1ccc(S(=O)(=O)Cc2ccc(C(=O)NCc3ccco3)o2)cc1 | 7 | -1 | 1 | 6 | -5 | x
COc1cc(Oc2nc(C(F)(F)F)nc3ccccc23)ccc1C=O | 0 | 1 | -1 | -5 | 6 | x
Cc1ccc(S(=O)(=O)NCCCN(C)C)cc1 | 4 | 2 | -2 | 2 | 3 | x
O=C(O)COc1ccccc1/C=N/NC(=O)c1cc(-c2ccc(F)cc2)nc2ccccc12 | -3 | 7 | 6 | 2 | 3 | x
O=C(COC(=O)c1ccc(F)cc1F)Nc1cccc(S(=O)(=O)N2CCOCC2)c1 | 3 | 34* | x | -8 | 8 | 35*
CCOC(=O)C1CCCN(S(=O)(=O)CCNC(=O)c2cccc(OC)c2)C1 (stereo unspecified) | 4 | 2 | 0 | 1 | 0 | x
Cc1cc(C(=O)OCC(=O)NC2CCCC(C)C2C)c(C)o1 (stereo unspecified) | 5 | 82* | 12 | 5 | -8 | 67*
Cc1ccccc1C(=O)N=c1c(C#N)cc2c(=O)n3cccc(C)c3nc2n1Cc1ccco1 | x | x | 2 | x | x | x
C[C@H](CO)N1C[C@H](C)[C@@H](CN(C)C(=O)Oc2ccccc2)OCc2cn(nn2)CCCC1=O | x | x | x | x | -2 | x
COc1ccc(/C=C2\N=C(c3c(-c4ccccc4)noc3C)OC2=O)cc1OC | 1 | 34* | 2 | 7 | 2 | 14
COc1cc(/C=C2/SC(=S)N(CC(=O)O)C2=O)ccc1OC(=O)c1cccs1 | -23 | -24 | -20 | -44 | 0 | x
Cc1ccccc1C(=O)O/N=C1\CCS(=O)(=O)c2sccc21 | 12 | 68* | 7 | -9 | 2 | 68*
COc1ccc(C(=O)OCC(=O)NCc2ccccc2)c(OC)c1OC | 2 | 57* | 2 | -2 | -1 | 56*
O=C(O)c1ccc(N=c2oc3cc(O)ccc3cc2C(=O)NCc2ccccc2)cc1 | 9 | 54* | 7 | 16 | -7 | 40*
COc1ccc(-n2cnnc2SCc2ncc(-c3ccccc3)o2)cc1 | 4 | -6 | 2 | 3 | 5 | x
Cc1cc(C(=O)c2ccccc2)cc(C)c1O | 2 | -11 | x | 2 | 0 | x
CCc1nc2c(OCCC3CCCCC3)cccn2c1N(C=O)Cc1ccc(OC)cc1 | x | x | x | x | 7 | x
CC(=O)c1c(C)[nH]c(C(=O)OCC(=O)N2CCc3ccccc32)c1C | -2 | 44* | -2 | -7 | -1 | 27
O=C(COC(=O)CC1CC2CCC1C2)Nc1ccccc1[N+](=O)[O-] (stereo unspecified) | 10 | 66* | 18 | 14 | 1 | 59*
O=C(COC(=O)/C=C/c1ccco1)NCc1ccc(Cl)cc1Cl | 4 | 77* | 7 | 3 | -5 | 63*
Cn1c(=O)c2c(c3ccccc31)OC(C)(C)C=C2 | x | x | x | x | -3 | x
Cc1noc(C)c1S(=O)(=O)N1CCCC(C(=O)NCCC2=CCCCC2)C1 (stereo unspecified) | 9 | -2 | 1 | 16 | 1 | x
Cc1ccccc1CN(C)C(=O)COC(=O)c1ccc2[nH]c(C)c(C)c2c1 | 1 | 51* | 1 | 14 | -12 | 31*
O=C1/C(=C\c2ccccn2)SC(=S)N1Nc1ncc(C(F)(F)F)cc1Cl | 10 | 34* | -5 | 12 | x | 26

High-throughput results (PubChem BioAssay)
